The values that follow come from PubChem BioAssay (NCATS).

Results filed as inconclusive are left out. The source made the active and inactive calls. Unless noted, calls come from the whole dose curve; as a rule, active = well fitted curve in the direction sought with a large enough effect; inconclusive = small, poorly fitted or top-dose-only effect, or another doubt; inactive = no such curve, though single readings can be large; an effect the other way counts as inactive or inconclusive.

In experiment [1] the target is Lysosomal acid glucosylceramidase (Homo sapiens) (UniProt P04062). The experiment in a line: Glucocerebrosidase-p2 (AID 348; in the data active = potency below about 10 µM; note: potency is the fitted concentration of half-maximal effect). The conditions noted are these: purified GBA, blue fluorogenic substrate, 40 min. The gist of the method: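 Compounds titrated from 0.6 nM upwards against 0.2 nM enzyme in pH 5.9 citric acid/KH2PO4, taurocholate, tween-20; blue fluorogenic substrate 80 uM, 40 min room temperature, stopped and read Ex 365/Em 440 for AC50.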

Experiment [2] in a line: AP1 Signaling Pathway (AID 357; active = well fitted curve in either direction with a large enough effect, not every such curve was filed as active;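 note: ME-180 reporter cells stimulated with EGF at its EC50 level; % is set by controls: 0 for no effect and ±100 for the full control effect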). The note with it: ME-180 AP-1-bla reporter, EGF-induced, beta-lactamase ratio, 5 h; at 7.69 µM (top of the series) unless noted. The method in brief:
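In this screen, ME-180 cells in Opti-MEM with 0.5% dialyzed FBS received EC50 EGF and compound titrations for 5 h. AP-1 reporter beta-lactamase was detected via CCF4 ratio, giving AC50 for positive and negative modulators.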

In experiment [3] the target is Cytochrome P450 1A2 (Homo sapiens) (UniProt P05177). The experiment is described as follows: p450-cyp1a2 (AID 410; calls by dose curve; note: potency is the fitted concentration of half-maximal effect). The gist of the method:
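Human CYP1A2 (20nM) demethylated Luciferin-ME at its Km (100uM) in 100mM KPO4. After 10 min compound preincubation, NADPH regeneration ran the reaction 60 min at room temperature. Luciferin was read by luminescence, normalized to 57 uM furafylline.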

Experiment [4] in a line: NFAT Signaling Pathway (AID 444; active = well fitted curve in either direction with a large enough effect, not every such curve was filed as active;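 note: carbachol stimulus at about its EC50 of 1 µM final; % is set by controls: 0 for no effect and ±100 for the full control effect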). The note with it: Jurkat NFAT-bla M1, carbachol, beta-lactamase ratio, 5 h; at 7.69 µM (top of the series) unless noted. The method in brief:
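Read-out: CCF4 FRET ratio (460 nm/530 nm) after 1 h RT dye loading, used for %activity and AC50 from titration series. Cells: Jurkat NFAT-β-lactamase/M1 line, treated with compound plus 1 uM carbachol for 5 h, 37 °C.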

Experiment [5] in a line: Stat Signaling Pathway (AID 446; active = well fitted curve in either direction with a large enough effect, not every such curve was filed as active;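 note: ME-180 cervical cancer cells given 40 pM IL-6 alongside compound; SIE-controlled beta-lactamase reporter measured as 460/530 nm FRET emission ratio; % is set by controls: 0 for no effect and ±100 for the full control effect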). The note with it: ME-180 (cervical carcinoma) SIE beta-lactamase reporter, IL-6 stimulated, 5 h; at 7.69 µM (top of the series) unless noted. The gist of the method:
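ME-180 cells carrying a SIE-driven beta-lactamase reporter are stimulated with 40 pM IL-6 for 5 h at 37C in the presence of compound. The 460/530 nm FRET substrate ratio is read after 2.5 h at RT. Data are normalised to 300 pM IL-6 and to 125 nM JAK inhibitor controls.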

The target of experiment [6] is Glucocorticoid receptor (Homo sapiens) (UniProt P04150). The experiment is described as follows: GR-GFP Redistribution (AID 450;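 active = compounds whose dose series gives a full or clear partial fitted curve of increased nuclear translocation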; note: potency is the fitted concentration of half-maximal effect). The conditions noted are these: U2OS GR-GFP nuclear translocation, laser cytometry, 2 h.
Experiment [7] shares this target. The experiment is described as follows: GR-EFC Redistribution (AID 451; calls by dose curve; note: potency is the fitted concentration of half-maximal effect). The note with it: CHO-K1 GR-EFC translocation, beta-gal luminescence, 2 h. The gist of the method: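 Translocation of GR-ED fusion to nuclear EA restores b-gal, read by luminescence after 1 h room-temperature detection. Engineered CHO-K1 biosensor cells, 1,000/well, exposed 2 h at 37 C to titrations up to 46 uM final.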

Experiment [8] addresses Mitogen-activated protein kinase 10 (Mus musculus) (UniProt Q61831). The experiment is described as follows: JNK3 AlphaScreen Assay (AID 530; active = well fitted curve in either direction with a large enough effect, not every such curve was filed as active;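 note: kinase came from lysate of stimulated human HepG2 cells; signal reports phosphorylation of biotinylated GST-cJun 1-79 at Ser73 with 10 µM ATP; % is set by controls: 0 for no effect and ±100 for the full control effect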). The method in brief: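 Room-temperature AlphaScreen kinase assay; pre-activated HepG2 lysate as JNK3 source, biotin-GST-cJun(1-79) substrate, 10 uM ATP, compound 15 min preincubation.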
Background: Alpha assays give light when donor and acceptor beads are brought close together.

Experiment [9] addresses 3',5'-cyclic-AMP phosphodiesterase 4B (Homo sapiens) (UniProt Q07343). The experiment in a line: qHTS Assay for Inhibitors of PDE-IV (AID 607; active = well fitted activation curve with a large enough effect in the main read-out, with a control signal flat, not every such curve was filed as active; note: % of control where 0% means no effect). The gist of the method: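 HEK293 ACTOne cells with CNG channel (1000/well), endogenous PDE4; membrane potential dye, compounds up to 22.9 uM final. Fluorescence Ex 535/Em 590; RO 20-1724 (100 uM final) as reference.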
Background: Quantitative high-throughput screening tests each substance at several concentrations.

In experiment [10] the target is Cytochrome P450 2C9 (Homo sapiens) (UniProt P11712). The experiment in a line: qHTS Assay for Inhibitors and Substrates of Cytochrome P450 2C9 (AID 883). Note: % is set by controls: 0 for no effect and ±100 for the full control effect; nearly all actives have a fitted effect of over 60% in size. The gist of the method:
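Turnover of Luciferin-H (100uM, KM) by 10nM human CYP2C9 was measured over 60 min at 37C with NADPH regeneration; inhibitors and some substrates reduce luminescence. Data normalized to sulphaphenazole 57uM.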

Experiment [11] in a line: qHTS Assay for Lipid Storage Modulators (AID 1519; calls by dose curve). The note with it: Drosophila S3 cells, BODIPY lipid droplet/cell ratio, laser cytometry, cells loaded with oleic acid; for activity change, negative = inhibition: at 57.5 µM (top of the series). The method in brief:
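Cells seeded at 5,000 per well were treated with compounds over a concentration series and loaded with oleic acid (400 uM, as added). Lipid droplet fluorescence (488 nm excitation, 500-530 nm channel) was read by laser-scanning cytometry and normalized to 20 uM Triacsin C.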

Experiment [12] deals with Dual specificity protein kinase CLK4 (Homo sapiens) (UniProt Q9HAZ1). The experiment in a line: qHTS Assay for Inhibitors of CDC-like Kinase 4 (Kinase-Glo Assay) (AID 1770). Note: % is set by controls: 0 for no effect and ±100 for the full control effect; nearly all actives have a fitted effect of over 65% in size. The method in brief: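 Clk4 25 nM, RS peptide 100 uM, ATP 1 uM, pH 7.5 Tris, 10 mM MgCl2, 2.5 mM DTT; 4.5 h RT; ATP depletion read by Kinase-Glo luminescence.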
The target is the same in experiment [13]. The experiment is described as follows: qHTS Assay for Inhibitors of CDC-like Kinase 4 (ADP-Glo Assay) (AID 1771). Note: % is set by controls: 0 for no effect and ±100 for the full control effect; nearly all actives have a fitted effect of over 70% in size. The method in brief: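 Clk4 (25 nM) was incubated 1 hr at room temperature with 100 uM RS repeat peptide and 1 uM ATP in buffer with 2 mM MgCl2, 0.5 mM EGTA, 2.5 mM DTT. ADP formed was quantified by ADP-Glo luminescence.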
Experiment [14] has the same target. The experiment in a line: qHTS Assay for Inhibitors of CDC-like Kinase 4 (ADP-FP Assay) (AID 1795).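 Note: recombinant human CLK4 phosphorylating RS repeat peptide at 1 µM ATP; % is set by controls: 0 for no effect and ±100 for the full control effect; nearly all actives have a fitted effect of over 60% in size.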 The gist of the method: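 Kinase activity was followed as ADP output, converted from fluorescence polarization with a calibration curve. Reactions ran one hour at low ATP (1 uM) with RS peptide substrate.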
The target in experiment [15] is Ubiquitin carboxyl-terminal hydrolase 1 (Homo sapiens) (UniProt O94782). The experiment is described as follows: Inhibitors of USP1/UAF1: Pilot qHTS (AID 504865).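 Note: rhodamine fluorescence freed from ubiquitin-rhodamine substrate followed over time; top concentration of the series differs between compounds; % is set by controls: 0 for no effect and ±100 for the full control effect; nearly all actives have a fitted effect of over 35% in size.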 The method in brief:
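Enzyme-free wells gave the negative control, while test wells held 1nM USP1/UAF1 preincubated with compound for 15 min at room temperature. Ub-Rho at 150nM final started the reaction, and fluorescence at 480/540 nm was recorded kinetically.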

Experiment [16] can be described thus: Counterscreen qHTS for small molecule stabilizers of the endoplasmic reticulum resident proteome: GLuc-NoTag assay (AID 1508627).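 Note: SH-SY5Y cells given compound then 100 nM thapsigargin to empty ER calcium; 0% = thapsigargin alone and -100% = DMSO vehicle control.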 The method in brief:
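Luminescence of Gaussia luciferase secreted into the medium (coelenterazine, 0.07x final, unlysed cells) was the read-out. Human SH-SY5Y neuroblastoma cells constitutively secreting untagged GLuc received compound for 19 h, then 100 nM thapsigargin for 4 h.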
Background: The purpose of a counterscreen is to sort out artefacts and off-target activity.

Experiment [17] is described as follows: Confirmatory qHTS for small molecule stabilizers of the endoplasmic reticulum resident proteome: Secreted ER Calcium Modulated Protein (SERCaMP) assay (AID 1508628). Note: nearly all actives have a fitted effect of over 40% in size. Note: potency is the fitted concentration of half-maximal effect. The gist of the method:
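We seeded SH-SY5Y-GLuc-SERCaMP cells, added compounds (three concentrations in the primary run, eleven up to 76.6 uM in confirmation), incubated 16 h, depleted ER calcium with thapsigargin, and read luciferase 4 h later.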

Experiment [18] deals with Cytochrome P450 3A4 (Homo sapiens) (UniProt P08684). The experiment in a line: qHTS Assay for Activators of Cytochrome P450 3A4 (AID 885). Note: nearly all actives have a fitted effect of over 65% in size. The method in brief: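 Human CYP3A4 (20 nM) with Luciferin-PPXE at 25 uM (its KM) in 200 mM KPO4; 10 min compound preincubation, then NADPH regeneration and 60 min reaction at RT. Luciferin read by luminescence; normalized to 57 uM ketoconazole full inhibition.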

The nature of experiment [19]: Cell Viability qHTS for small molecule stabilizers of the endoplasmic reticulum resident proteome (AID 1508629).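 Note: compound exposure about 46 h in total before the viability read.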 Note: potency is the fitted concentration of half-maximal effect. The note with it: cell viability counter-screen, 100 nM thapsigargin for final 4 h.
For experiment [20], the target named is Glutathione peroxidase 1 (Homo sapiens) (UniProt P07203). The experiment is described as follows: Primary qHTS Assay for Inhibitors of Recombinant Selenoprotein Glutathione Peroxidase 1 (GPX1) (AID 1845191). Note: % is set by controls: 0 for no effect and ±100 for the full control effect; nearly all actives have a fitted effect of over 65% in size. The gist of the method:
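10 nM GPX1 + cpd, 30 min RT; start w/ 1 mM GSH, 0.5 mM cumene hydroperoxide, 0.5 mM NADPH, 100 nM GR, 0.01% BSA; buffer 50 mM Tris-HCl pH 7.5, 2 mM EDTA, 150 mM NaCl; Fl 340/450, 0 & 15 min.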

Experiment [21] concerns the target Phospholipid hydroperoxide glutathione peroxidase GPX4 (Homo sapiens) (UniProt P36969). The experiment in a line: Primary qHTS Assay for Inhibitors of Recombinant Selenoprotein Glutathione Peroxidase 4 (GPX4) (AID 1845192). Note: % is set by controls: 0 for no effect and ±100 for the full control effect; nearly all actives have a fitted effect of over 65% in size. The note with it: outcome: dose series up to 50 µM unless noted. The method in brief: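 NADPH consumption, followed by fluorescence at 340/450 nm between 0 and 15 min, reports GPX4 activity via coupled glutathione reductase (100 nM). Enzyme 200 nM was pre-exposed to compound 30 min; 0.5 mM cumene hydroperoxide and 1 mM GSH served as substrates.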

Experiment [22] deals with Cytochrome P450 2D6 (Homo sapiens) (UniProt P10635). The experiment is described as follows: qHTS Assay for Inhibitors and Substrates of Cytochrome P450 2D6 (AID 891). Note: potency is the fitted concentration of half-maximal effect; nearly all actives have a fitted effect of over 60% in size. The gist of the method:
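Human CYP2D6 (5 nM) with 30 uM Luciferin-ME EGE (at Km) in 100 mM KPO4, compound preincubated 10 min, then NADPH regeneration system for 60 min at room temperature. Luciferin read by luminescence; normalized to 1.43 uM quinidine.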

Where [23] appears, read: measured here: cell count channel max response.
The mark [24] stands for this setting: measured here: lipid channel max response.

Dual specificity protein kinase CLK4 (Homo sapiens), sequence (Q9HAZ1 whole entry, looked up): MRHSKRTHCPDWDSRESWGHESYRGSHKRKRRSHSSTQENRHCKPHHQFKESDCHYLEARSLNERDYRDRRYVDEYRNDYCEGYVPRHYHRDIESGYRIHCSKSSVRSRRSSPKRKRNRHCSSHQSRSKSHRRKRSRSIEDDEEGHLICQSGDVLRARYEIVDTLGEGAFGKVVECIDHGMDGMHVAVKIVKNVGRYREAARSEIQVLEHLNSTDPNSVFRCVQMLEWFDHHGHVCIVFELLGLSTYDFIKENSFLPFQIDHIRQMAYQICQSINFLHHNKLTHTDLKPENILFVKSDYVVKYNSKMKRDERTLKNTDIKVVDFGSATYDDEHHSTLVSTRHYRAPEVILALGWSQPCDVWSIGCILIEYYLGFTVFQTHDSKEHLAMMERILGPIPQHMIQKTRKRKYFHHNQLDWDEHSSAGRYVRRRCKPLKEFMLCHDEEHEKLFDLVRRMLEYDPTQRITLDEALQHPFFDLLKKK
Cytochrome P450 1A2 (Homo sapiens), sequence (P05177 whole entry, looked up): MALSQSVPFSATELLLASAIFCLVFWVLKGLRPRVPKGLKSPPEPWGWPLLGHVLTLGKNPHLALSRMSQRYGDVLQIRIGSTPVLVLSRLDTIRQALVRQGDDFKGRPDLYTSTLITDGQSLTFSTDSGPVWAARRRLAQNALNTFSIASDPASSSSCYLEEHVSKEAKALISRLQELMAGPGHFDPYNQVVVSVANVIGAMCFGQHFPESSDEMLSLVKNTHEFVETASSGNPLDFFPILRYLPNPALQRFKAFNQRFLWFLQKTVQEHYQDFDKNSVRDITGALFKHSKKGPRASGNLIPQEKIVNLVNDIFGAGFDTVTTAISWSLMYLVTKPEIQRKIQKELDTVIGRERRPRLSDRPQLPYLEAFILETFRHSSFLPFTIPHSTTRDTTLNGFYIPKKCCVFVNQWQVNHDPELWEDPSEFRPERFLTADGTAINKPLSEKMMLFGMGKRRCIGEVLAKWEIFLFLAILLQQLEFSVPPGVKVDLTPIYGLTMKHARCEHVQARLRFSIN
3',5'-cyclic-AMP phosphodiesterase 4B (Homo sapiens), sequence (Q07343 whole entry, looked up): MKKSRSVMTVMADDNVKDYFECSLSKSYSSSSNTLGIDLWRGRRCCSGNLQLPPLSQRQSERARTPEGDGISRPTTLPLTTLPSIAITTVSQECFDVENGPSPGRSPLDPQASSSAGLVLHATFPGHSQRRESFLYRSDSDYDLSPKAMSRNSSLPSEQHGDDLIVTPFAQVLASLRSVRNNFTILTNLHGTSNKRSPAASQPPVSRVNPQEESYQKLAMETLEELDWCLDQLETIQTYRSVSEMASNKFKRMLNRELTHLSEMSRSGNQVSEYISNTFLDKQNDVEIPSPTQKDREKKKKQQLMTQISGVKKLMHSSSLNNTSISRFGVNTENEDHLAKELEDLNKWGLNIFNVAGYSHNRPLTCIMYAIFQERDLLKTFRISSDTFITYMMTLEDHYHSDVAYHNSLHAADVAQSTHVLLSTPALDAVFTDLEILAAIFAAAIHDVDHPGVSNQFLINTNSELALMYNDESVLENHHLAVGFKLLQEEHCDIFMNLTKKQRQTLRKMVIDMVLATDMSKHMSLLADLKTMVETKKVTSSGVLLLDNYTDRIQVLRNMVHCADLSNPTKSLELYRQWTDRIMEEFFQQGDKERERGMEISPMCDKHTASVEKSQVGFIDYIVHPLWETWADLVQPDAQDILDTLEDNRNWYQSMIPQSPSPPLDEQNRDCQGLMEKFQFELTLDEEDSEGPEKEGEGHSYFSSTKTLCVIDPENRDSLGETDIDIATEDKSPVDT
Lysosomal acid glucosylceramidase (Homo sapiens), sequence (P04062 whole entry, looked up): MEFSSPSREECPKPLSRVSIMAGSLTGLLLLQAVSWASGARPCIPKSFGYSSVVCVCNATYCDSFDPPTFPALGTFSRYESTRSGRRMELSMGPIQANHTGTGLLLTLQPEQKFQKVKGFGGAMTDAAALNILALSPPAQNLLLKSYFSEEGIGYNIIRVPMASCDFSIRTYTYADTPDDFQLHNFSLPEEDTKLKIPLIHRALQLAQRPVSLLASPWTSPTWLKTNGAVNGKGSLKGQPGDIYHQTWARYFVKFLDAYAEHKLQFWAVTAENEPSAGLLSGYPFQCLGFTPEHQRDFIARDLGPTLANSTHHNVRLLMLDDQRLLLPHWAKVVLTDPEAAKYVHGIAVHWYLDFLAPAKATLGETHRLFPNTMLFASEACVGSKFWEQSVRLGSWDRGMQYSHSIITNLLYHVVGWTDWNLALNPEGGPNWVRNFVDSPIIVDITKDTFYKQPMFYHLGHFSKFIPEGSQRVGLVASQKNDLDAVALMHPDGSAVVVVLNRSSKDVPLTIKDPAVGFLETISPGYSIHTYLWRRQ
Glucocorticoid receptor (Homo sapiens), sequence (P04150 whole entry, looked up, the tested form may be a part): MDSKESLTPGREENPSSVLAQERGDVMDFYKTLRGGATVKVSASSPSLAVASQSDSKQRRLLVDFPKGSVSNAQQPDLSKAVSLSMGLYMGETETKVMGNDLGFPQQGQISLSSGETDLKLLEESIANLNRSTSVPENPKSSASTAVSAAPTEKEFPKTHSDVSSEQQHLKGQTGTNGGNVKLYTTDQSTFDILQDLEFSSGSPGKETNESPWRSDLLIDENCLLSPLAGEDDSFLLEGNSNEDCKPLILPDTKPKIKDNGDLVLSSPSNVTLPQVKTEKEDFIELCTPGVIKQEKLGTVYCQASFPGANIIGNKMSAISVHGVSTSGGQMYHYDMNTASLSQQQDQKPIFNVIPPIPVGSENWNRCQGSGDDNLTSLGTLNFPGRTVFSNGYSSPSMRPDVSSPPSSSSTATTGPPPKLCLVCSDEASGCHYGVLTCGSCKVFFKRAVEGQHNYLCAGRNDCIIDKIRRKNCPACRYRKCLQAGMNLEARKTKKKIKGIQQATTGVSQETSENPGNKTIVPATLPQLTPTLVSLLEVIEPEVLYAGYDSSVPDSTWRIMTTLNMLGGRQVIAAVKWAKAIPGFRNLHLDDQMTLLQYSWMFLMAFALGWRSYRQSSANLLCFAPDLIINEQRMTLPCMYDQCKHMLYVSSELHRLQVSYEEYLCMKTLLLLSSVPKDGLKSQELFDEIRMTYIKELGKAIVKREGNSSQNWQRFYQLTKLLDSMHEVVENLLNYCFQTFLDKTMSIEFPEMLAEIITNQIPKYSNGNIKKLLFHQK
Cytochrome P450 3A4 (Homo sapiens), sequence (P08684 whole entry, looked up): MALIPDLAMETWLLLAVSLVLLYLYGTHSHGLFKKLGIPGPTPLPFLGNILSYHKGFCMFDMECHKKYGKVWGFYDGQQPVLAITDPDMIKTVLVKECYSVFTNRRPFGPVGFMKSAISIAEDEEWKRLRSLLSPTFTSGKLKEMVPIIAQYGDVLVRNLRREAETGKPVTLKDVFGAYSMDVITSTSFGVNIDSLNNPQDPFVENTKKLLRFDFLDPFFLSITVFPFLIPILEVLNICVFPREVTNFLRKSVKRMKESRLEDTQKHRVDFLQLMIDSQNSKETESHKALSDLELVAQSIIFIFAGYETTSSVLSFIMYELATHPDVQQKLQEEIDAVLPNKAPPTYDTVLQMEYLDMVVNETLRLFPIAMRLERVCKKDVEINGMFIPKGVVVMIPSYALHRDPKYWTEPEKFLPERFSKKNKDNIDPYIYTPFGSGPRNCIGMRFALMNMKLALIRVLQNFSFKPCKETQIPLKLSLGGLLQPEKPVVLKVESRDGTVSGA
Ubiquitin carboxyl-terminal hydrolase 1 (Homo sapiens), sequence (O94782 whole entry, looked up): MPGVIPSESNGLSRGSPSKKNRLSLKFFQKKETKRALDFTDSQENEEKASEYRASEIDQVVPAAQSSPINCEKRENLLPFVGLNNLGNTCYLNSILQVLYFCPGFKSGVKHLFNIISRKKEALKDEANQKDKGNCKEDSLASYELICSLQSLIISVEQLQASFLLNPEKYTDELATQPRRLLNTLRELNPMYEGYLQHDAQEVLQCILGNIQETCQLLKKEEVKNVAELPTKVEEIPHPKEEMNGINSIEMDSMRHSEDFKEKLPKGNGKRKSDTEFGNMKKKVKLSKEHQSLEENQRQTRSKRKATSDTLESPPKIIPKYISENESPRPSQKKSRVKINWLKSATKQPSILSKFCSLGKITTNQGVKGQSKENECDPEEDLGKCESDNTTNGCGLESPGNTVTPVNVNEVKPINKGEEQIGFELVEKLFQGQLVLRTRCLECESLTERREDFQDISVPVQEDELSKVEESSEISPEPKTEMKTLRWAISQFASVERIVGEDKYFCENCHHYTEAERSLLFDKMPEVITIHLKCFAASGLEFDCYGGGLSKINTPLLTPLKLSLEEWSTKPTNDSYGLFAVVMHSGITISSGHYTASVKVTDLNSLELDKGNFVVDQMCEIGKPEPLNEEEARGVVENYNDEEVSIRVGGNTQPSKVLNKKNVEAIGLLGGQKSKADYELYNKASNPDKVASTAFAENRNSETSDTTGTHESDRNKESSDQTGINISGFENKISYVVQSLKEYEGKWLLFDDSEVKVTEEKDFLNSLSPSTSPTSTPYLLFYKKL
Glutathione peroxidase 1 (Homo sapiens), sequence (P07203 whole entry, looked up): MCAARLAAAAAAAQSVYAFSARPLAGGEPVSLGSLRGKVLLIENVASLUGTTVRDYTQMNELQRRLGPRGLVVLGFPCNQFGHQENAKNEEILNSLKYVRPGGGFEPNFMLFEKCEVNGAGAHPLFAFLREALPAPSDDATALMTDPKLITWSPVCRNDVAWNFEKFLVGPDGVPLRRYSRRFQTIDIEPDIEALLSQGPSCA
Phospholipid hydroperoxide glutathione peroxidase GPX4 (Homo sapiens), sequence (P36969 whole entry, looked up): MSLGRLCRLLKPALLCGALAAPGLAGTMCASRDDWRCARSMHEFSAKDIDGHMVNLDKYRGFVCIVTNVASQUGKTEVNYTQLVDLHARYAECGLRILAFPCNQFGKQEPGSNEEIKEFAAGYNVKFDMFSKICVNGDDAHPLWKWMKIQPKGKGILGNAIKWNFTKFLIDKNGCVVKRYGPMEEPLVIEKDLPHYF

On to `FC(F)(F)c1ccccc1-c1nccc(N2CCNCC2)n1`, for which the Potency in [1] is > 11.4 µM (inactive); in experiment [3] it was 10 µM (active); in experiment [6], > 46 µM (inactive); in [7], > 46 µM (inactive); in experiment [17] it was 15.8 µM (active). Also, the activity change, negative = inhibition in experiment [2] is -4.79% (inactive); in [4], -3.28% (inactive); in experiment [10], 37.4% [at 2.29 µM] (inactive); in [11], 4.7% (inactive). Also, the activity, negative = inhibition in [5] is 9.61% (inactive). The outcome in experiment [8] was inactive. Further, the Potency entry in [9], in experiment [12], in experiment [13], in experiment [14], in [15] and in experiment [16] was “inactive” throughout. In addition, the results for the max response in [11] (setting [23]) and in experiment [11] (setting [24]) were 10.7% and 12.2%, respectively.

For the compound `COc1ccc(NC(=O)N2CCC3(CC2)CCN(S(=O)(=O)c2ccccc2)CC3)cc1`, the Potency in experiment [1] was > 11.4 µM (inactive); in experiment [3], 31.6 µM (active); in [7] it was > 46 µM (inactive). Further, the activity change, negative = inhibition in experiment [2] is -24% (inactive); in experiment [4], -21.7% (inactive); in experiment [11] it was 2.68% (inactive). In addition, the activity, negative = inhibition in experiment [5] was -16.7% (inactive). The compound was called inactive in experiment [8]. For the same compound, the Potency result in experiment [9], in [18], in experiment [16] and in [17] was “inactive” each time. Further, the max response in [11] (setting [23]) is 2.58%; in experiment [11] (setting [24]), 8.36%; in experiment [19] it was -18.8% (inactive).

As for `COc1ccc(-c2nc3cnc(N4CCNCC4)nc3n(-c3ccc(OC)cc3)c2=O)cc1`, the Potency in experiment [1] is > 11.4 µM (inactive); in experiment [6], > 9.22 µM (inactive); in [7] it was > 46 µM (inactive); in experiment [19] it was 25.1 µM (active). For the same compound, in experiment [8], the compound was classed as inactive. Besides, the Potency entry in experiment [9], in [12], in [13], in experiment [15], in experiment [16] and in experiment [17] was “inactive” each time. Also, the activity change, negative = inhibition in [11] was 1.3% (inactive). Further, the values for the max response in [11] (setting [23]) and in experiment [11] (setting [24]) were 15% and 15.1%, respectively.

Regarding `OC[C@H]1NC[C@@H](O)[C@@H](O)[C@@H]1O`, the Potency result in experiment [16], in [17], in experiment [20] and in [21] was “inactive” each time. Moreover, the max response in experiment [19] was 8.42% (inactive).

With `CCNc1ncc2nc(CCc3ccccc3)c(=O)n(CCOC)c2n1`, the activity change, negative = inhibition in [2] was 0.721% (inactive); in experiment [4], 2.18% (inactive). Besides, the Potency in experiment [3] is 2 µM (active); in [6], > 9.22 µM (inactive); in experiment [22], 0.398 µM (active); in experiment [17] it was 35.5 µM (active). Besides, in experiment [5], the activity, negative = inhibition is -8.07% (inactive). Also, in experiment [8], the outcome was inactive. Also, the Potency result in experiment [18] and in [16] was “inactive” each time. Besides, the max response in [19] is 18.6% (inactive).
